Composite z-score data for 35 compounds are collected here from PubChem BioAssay.

Structures are written as SMILES.

This assay in a line: binders of probe aFST on microarray, primary screen, stem cell growth factor project, biochemical, small-molecule microarray, fluorescence 635/667 (AID 1086).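 Further: score merges 667 nm fluorescence with signal-to-noise of each printed compound spot.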 The note with it: higher = more signal.
`O=C1O[C@H](c2ccccc2)[C@H](c2ccccc2)N2[C@H]1[C@@H](C(=O)Nc1nc3ccccc3s1)[C@]1(C(=O)Nc3ccc(C#CCCO)cc31)[C@H]2c1ccc(OCCO)cc1` came in with a composite z-score of 0.119.

`O=C1OCCC/C=C\[C@H]2OC34C=CCN(Cc5ccccc5)C(=O)[C@H]3N(CCCCCCO)C(=O)[C@@H]4C12` (stereo not given in full) returned a composite z-score of -0.467.

As to `C=CC[C@]1(C(=O)N2CCCCC2)N=C(c2ccc(OCCCO)cc2)O[C@H]1c1ccccc1`, the composite z-score was found to be 1.63.

Compound `COc1ccc(C(=O)O[C@H]2CC[C@]3(C)C4=C(CCC3C2(C)C)[C@]2(C)CC[C@H]([C@H](C)CCCC(C)C)[C@@]2(C)CC4)cc1` (stereo not given in full) returned a composite z-score of 0.18.

The compound `C[C@]1(C(=O)NC2CC2)c2ccccc2C(=O)N(Cc2cc(C(F)(F)F)cc(C(F)(F)F)c2)[C@H]1c1ccc(CO)cc1` displayed a composite z-score of 0.603.

Regarding `NCCCCCNC(=O)[C@@H]1C[C@@H]2C(=O)NCC(=O)N2[C@@H]1c1ccc(O)cc1`, the composite z-score is -0.107.

The compound `[N-]=[N+]=Nc1ccccc1C[C@@]1(C(=O)NCCN2CCOCC2)N=C(c2ccc(OCCCO)cc2)O[C@@H]1c1ccccc1` displayed a composite z-score of 1.01.

`Cc1ccc(S[C@]2(C(=O)NC3CC3)CC(=O)N(C3Cc4ccccc4C3)[C@@H]2c2ccc(CO)cc2)cc1` had a composite z-score of -0.175.

In the case of `C=C(/C(=C/C[C@@H](OC(C)=O)c1ccc(OCCO)cc1)c1cnc2ccccc2c1)C(C)C`, the composite z-score is 0.142.

In the case of `CC1(C)[C@@H]2CC(C(O)C3C=CC4C(=O)N(c5ccccc5)C(=O)C4N3Nc3ccccc3)=C[C@H]1C2` (stereo not given in full), the composite z-score was determined as 0.889.

Regarding `COC(=O)[C@@]1(Cc2ccc(F)cc2)[C@H]2c3cc(C(=O)N4CCCC4)n(Cc4cc(C)n(C)n4)c3C[C@H]2CN1C(=O)c1ccccc1`, the composite z-score is 0.939.

Compound `CC1CC/C=C\[C@H]2OC34C=CCN(c5ccc(Cl)cc5)C(=O)[C@H]3N(CCO)C(=O)[C@]4(C)C2C(=O)O1` (stereo not given in full) came in with a composite z-score of -0.448.

Compound `O=C1O[C@H](c2ccccc2)[C@H](c2ccccc2)N2[C@H]1[C@@H](C(=O)O)[C@]1(C(=O)Nc3ccc(C#CCCO)cc31)[C@H]2c1ccc(O)cc1` had a composite z-score of 0.481.

With `COc1cc2c(cc1O)C=[N+](Cc1cccc(OC(F)(F)F)c1)CC2`, the composite z-score was -0.0596.

`COC(=O)c1c(CC[C@@H](CO)NC(=O)N[C@H](Cn2cc(Cc3ccccc3)nn2)C(C)C)oc(C(C)=O)c1C(=O)OC`: the composite z-score was found to be 0.059.

`O=C1O[C@H](c2ccccc2)[C@H](c2ccccc2)N2[C@H]1[C@@H](C(=O)N1CCN(c3ncccn3)CC1)[C@]1(C(=O)Nc3ccc(C#CC4=CCCCC4)cc31)[C@H]2c1ccc(O)cc1` returned a composite z-score of 0.502.

`CN(C)CCCNC(=O)[C@@]1(c2ccc([N+](=O)[O-])cc2)CC(=O)N(C2CCCCC2)[C@@H]1c1ccc(CO)cc1` had a composite z-score of -0.114.

Turning to `COc1ccc(C#Cc2ccc3c(c2)[C@]2(C(=O)N3)[C@H](c3ccccc3OCCO)N3[C@H](c4ccccc4)[C@H](c4ccccc4)OC(=O)[C@H]3[C@@H]2C(=O)O)cc1`, the composite z-score was 0.336.

`COc1ccc([C@H]2OC[C@@H]3CC4(CC=CC4)C(=O)N32)cc1` yielded a composite z-score of -0.0135.

With `COc1ccc(C(O)C2C=CC3C(=O)NC(=O)C3N2Nc2ccccn2)c2ccccc12` (stereo not given), the composite z-score is 0.119.

`Cc1ccc(S[C@]2(C(=O)NC(C)C)CC(=O)N(Cc3ccccc3Cl)[C@@H]2c2ccc(CO)cc2I)cc1` yielded a composite z-score of -0.377.

In turn, `C=CCOC(=O)[C@@H]1[C@H]2C(=O)O[C@H](c3ccccc3)[C@H](c3ccccc3)N2[C@H](c2ccc(OCCOC(=O)[C@@H]3C[C@@H]4C(=O)N5CCC[C@H]5C(=O)N4[C@@H]3c3ccc(O)cc3)cc2)[C@@]12C(=O)Nc1ccc(I)cc12` came in with a composite z-score of 0.965.

In the case of `CCN(CC)c1ccc(N2CC=CC34O[C@@H]5/C=C\CCCOC(=O)C5[C@H]3C(=O)N(CCO)[C@@H]4C2=O)cc1` (stereo not given in full), the composite z-score was -0.584.

Compound `C=CCNC(=O)[C@@H]1[C@H]2C(=O)O[C@H](c3ccccc3)[C@H](c3ccccc3)N2[C@H](c2ccc(OCCO)cc2)[C@@]12C(=O)Nc1ccc(C#CCCO)cc12` returned a composite z-score of 0.804.

Turning to `COC(=O)C(CC#Cc1ccc2c(c1)[C@]1(C(=O)N2)[C@H](c2ccc(O)cc2)N2[C@H](c3ccccc3)[C@H](c3ccccc3)OC(=O)[C@H]2[C@@H]1C(=O)Nc1nc2ccccc2s1)C(=O)OC`, the composite z-score turned out to be 0.313.

The compound `CCOC(=O)C[C@H]1[C@H](OC(=O)c2cc3ccccc3oc2=O)[C@@H](NC(=O)C2CCCCC2)c2cc(OCCCO)ccc2N1C(=O)c1ccccc1` yielded a composite z-score of 0.564.

As for `C=CC[C@@]1(C(N)=O)N=C(c2ccc(OCCCO)cc2)O[C@@H]1c1ccccc1CN=[N+]=[N-]`, the composite z-score was 1.19.

For `COc1ccc([Si](C)(C)[C@H]2[C@H](CCO)O[C@@]3(C(=O)N(C)c4c(Br)cc(C)cc43)[C@@H]2C)cc1`, the composite z-score worked out at 0.299.

Compound `C[C@@]1([C@@H](NC(=O)c2ccccc2)c2ccc(-c3ccccc3)cc2)C[C@H]1C1CCCCC1` returned a composite z-score of 0.57.

In turn, `O=C1NC(=O)C2C1C=CC(C(O)C(c1ccccc1)c1ccccc1)N2Nc1ccc(Cl)cc1Cl` (stereo not given) showed a composite z-score of 1.44.

In turn, `COCCOC(=O)N1C(=O)[C@@]2(c3cc(C#Cc4ccc(OC)cc4)ccc31)[C@H](C(N)=O)[C@H]1C(=O)O[C@H](c3ccccc3)[C@H](c3ccccc3)N1[C@@H]2c1ccccc1OCCO` displayed a composite z-score of 0.433.

With `C#CCN(Cc1ccccc1Br)C(/C=C/c1ccccc1)CO` (stereo not given), the composite z-score was -0.481.

Compound `CCCN1C(=O)[C@]2(CCS(=O)(=O)c3ccccc3)N=C(c3ccc(OCCCO)cc3)O[C@@H]2c2ccccc21` gave a composite z-score of 0.458.

As to `COCCOC(=O)N1C(=O)[C@@]2(c3cc(C#CCCO)ccc31)[C@H](C(=O)Nc1nc3ccccc3s1)[C@H]1C(=O)O[C@H](c3ccccc3)[C@H](c3ccccc3)N1[C@@H]2c1ccc(OCCO)cc1`, the composite z-score was 0.464.

`CCCCC(=C=CC[C@@H](O)c1ccccc1OCCO)CCO`: the composite z-score is 0.0797.
